BLM inh: inhibitors of human Bloom syndrome helicase BLM | P54132 | recombinant BLM DNA unwinding, fluorescence dequenching | Potency, µM (doses to about 56.1 µM), inactives show top-dose activity change, negative = inhibition, actives largely listed as inhibitors | hit rate 0.2% among 350,000 | AID 2528;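 also: plate controls were vehicle for no effect and no enzyme for full effect; nearly all actives have a fitted effect of over 35% in size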
RECQ1 inh: blocks DNA unwinding by human RECQ1; P46063; RECQ1 DNA unwinding, red fluorescence kinetic read; Potency, µM (series often up to 57.3 µM), for inactives: top-dose activity, negative = inhibition, hits mostly inhibitors; hit rate 0.54% among 240,000; AID 2549;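 also: plate controls were vehicle for no effect and no enzyme for full effect; nearly all actives have a fitted effect of over 30% in size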
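50 nM RECQ1T1 preincubated 15 min with compound in Tris pH 8.0 buffer with MgCl2, DTT, Tween-20 and 2.5 ug/ml poly(dI-dC); started with 200 nM TAMRA/BHQ-2 forked duplex and 2 mM ATP. Unwinding read as fluorescence (525/598 nm), two reads 2 h apart.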
L3MBTL1 inh: inhibitors of human L3MBTL1. AlphaScreen L3MBTL1–H3K9me1 peptide binding. Potency, µM (titrated, usually from 57.1 µM), for inactives: at the top dose activity, negative = inhibition, usual class: inhibitors. hit rate 0.66% among 230,000; also: nearly all actives have a fitted effect of over 60% in size
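Displacement of a biotinylated histone H3(1-15) peptide monomethylated at Lys9 (75 nM) from L3MBTL1 (50 nM) was measured by AlphaScreen after a 30 min room-temperature compound incubation; cefsulodin titration served as intraplate control.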
APEX1 inh: inhibitors of human APE1 endonuclease | P27695 | recombinant APE1, TAMRA/BHQ-2 abasic DNA cleavage fluorescence | Potency, µM (titrated, usually from 65.8 µM), for inactives: at the top dose activity change, negative = inhibition, most hits filed as inhibitors | hit rate 0.35% among 350,000 | AID 2517;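 also: plate controls were vehicle for no effect and reference inhibitor for full effect; nearly all actives have a fitted effect of over 55% in size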
Target sequence (P27695 whole entry, looked up): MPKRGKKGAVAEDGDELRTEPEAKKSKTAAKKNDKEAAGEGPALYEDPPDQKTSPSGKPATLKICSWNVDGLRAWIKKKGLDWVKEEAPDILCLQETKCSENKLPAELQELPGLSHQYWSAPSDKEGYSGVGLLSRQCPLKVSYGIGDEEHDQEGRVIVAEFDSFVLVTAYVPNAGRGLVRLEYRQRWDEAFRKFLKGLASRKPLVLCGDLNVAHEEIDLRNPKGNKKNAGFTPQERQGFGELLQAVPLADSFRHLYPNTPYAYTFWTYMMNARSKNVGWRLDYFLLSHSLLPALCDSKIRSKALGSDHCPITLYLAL
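Compound pre-exposure to 0.75 nM APE1, 15 min at ambient temperature. Reaction initiated with 50 nM TAMRA/BHQ-2 THF substrate, read immediately in kinetic mode, 525 nm excitation, 598 nm emission.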
An asterisk follows results filed as active; ! = repeats disagree; [ ] = dose if it differs, or a comment. In the library only some 0.78% were active in any assay of this set; here they are far more common. Calls follow the shape of the dose curve; as a rule, active = well fitted curve in the direction sought with a large enough effect; inconclusive = small, poorly fitted or top-dose-only effect, or another doubt; inactive = no such curve, though single readings can be large; an effect the other way counts as inactive or inconclusive. Unless noted, % is scaled to controls: 0 for no effect and ±100 for the full control effect; potency is read from the fitted curve at half-maximal effect.

COc1cc(/C=C2/C(=O)NN(c3ccc(Cl)cc3)C2=O)cc(OC)c1O was read as BLM inh -7% and APEX1 inh 16%.
Screening COc1ccc(OC)c(CNC(=O)c2ccc3c(c2)c(C)c(C)n3Cc2ccc(Cl)cc2)c1 returned BLM inh -6%.
O=c1c2oc3ccccc3c2n(Cc2cccc(F)c2)c(=O)n1Cc1ccc2c(c1)OCO2 was read as BLM inh -6%.
`N[C@@H](CCCCNC(=O)CCCC[C@@H]1SC[C@H]2NC(=O)N[C@H]12)C(=O)O` gave BLM inh -1%, RECQ1 inh -13% and APEX1 inh 10%.
Screening O=c1cc(-c2ccc(O)cc2)oc2cc(O)cc(O)c12 returned BLM inh -10%, RECQ1 inh -11% and APEX1 inh 25µM*!.
`COc1ccc(NCc2ccc([N+](=O)[O-])s2)cc1` gave BLM inh -6%, RECQ1 inh -5%, L3MBTL1 inh inconclusive and APEX1 inh 32µM*.
Screening COc1cc(O)c(C(C)=O)c(CC(=O)O)c1 returned BLM inh 3%, RECQ1 inh inconclusive and APEX1 inh 8.9µM*.
For CCOCCCNC(=O)c1ccc2c(c1)NC(=O)C(CS(=O)(=O)Cc1ccc(F)cc1Cl)N2 (configuration not stated) the results were BLM inh -7%.
For CCOc1ccc(N2CSC3=C(C#N)C(c4ccco4)CC(=O)N3C2)cc1 (configuration not stated) the results were BLM inh inconclusive, RECQ1 inh inconclusive and APEX1 inh 32µM*.
For COc1ccc(N(C)S(=O)(=O)c2ccc3c(c2)CCC(=O)N3)cc1 the results were BLM inh -6%, RECQ1 inh -3%, L3MBTL1 inh 4% and APEX1 inh 14µM*.
Screening Cc1nn(-c2ccccc2)c(C)c1C(=O)NCc1cccs1 returned BLM inh 2%, RECQ1 inh -6%, L3MBTL1 inh 5% and APEX1 inh inconclusive.
For C=C1C=C(C(F)F)n2ncc(C(=O)Nc3ccccc3OCC)c2N1 the results were APEX1 inh 58%.
CCC(=O)N1CCc2cc(Br)cc(S(=O)(=O)CCC(=O)NCc3ccc(C)cc3)c21 was read as BLM inh 1%.
Cc1cccc(NC(=O)CNC(=O)Cn2ncc(Cl)c(Cl)c2=O)c1C was read as L3MBTL1 inh 32µM* and APEX1 inh inconclusive.
CC(=O)N1N=C(c2cccc([N+](=O)[O-])c2)OC1c1ccc(Br)cc1 (configuration not stated) was read as BLM inh -7%, RECQ1 inh -7%, L3MBTL1 inh inconclusive and APEX1 inh 0%.
Screening NC(=O)C1CCN(c2nc(-c3cccc([N+](=O)[O-])c3)cs2)CC1 returned APEX1 inh -8%.
Screening COc1ccc(OC)c2sc(N(CCCN(C)C)C(=O)c3ccc(S(=O)(=O)N4CCc5ccccc5C4)cc3)nc12 returned L3MBTL1 inh 2% and APEX1 inh 30µM*.
Screening O=C(O)c1ccc2c(c1)C(=O)/C(=C/c1ccccc1)C2=O returned BLM inh 53%, RECQ1 inh 13%, L3MBTL1 inh 3.2µM* and APEX1 inh inconclusive.
For COC1=C(N)C(=O)c2nc(-c3nc(C(=O)O)c(C)c(-c4ccc(OC)c(OC)c4O)c3N)ccc2C1=O the results were BLM inh 3.5µM*, RECQ1 inh -17%, L3MBTL1 inh 20µM* and APEX1 inh -10%.
For O=C(O)c1ccc2ncsc2c1 the results were BLM inh -7%, RECQ1 inh inactive, L3MBTL1 inh 10µM* and APEX1 inh 2%.
CC(=O)NC(c1ccccc1)c1cc(Cl)c2cccnc2c1O (configuration not stated) was read as BLM inh -5%, L3MBTL1 inh -2% and APEX1 inh -8%.
For COc1cc(OC)c2c(-c3ccccc3)cc(=O)oc2c1C(CC(=O)N1CCCC1)c1ccc(N(C)C)cc1 (configuration not stated) the results were BLM inh -10%, RECQ1 inh -13% and APEX1 inh 8%.
`O=c1c(O)c(-c2ccc(O)c(O)c2)oc2c(OC[C@@H]3O[C@@H](O)[C@@H](O)[C@H](O)[C@H]3O)c(O)cc(O)c12` gave BLM inh 1%, RECQ1 inh -12% and APEX1 inh 2.5µM*.
For NC(=O)c1cc[n+](CC2=C(C(=O)[O-])N3C(=O)[C@@H](NC(=O)Cc4cccs4)[C@H]3SC2)cc1 the results were APEX1 inh -3%[21 µM].
`Cc1c(C(=O)N/N=C/c2ccc(-c3ccccc3[N+](=O)[O-])o2)sc(N)c1C#N` gave BLM inh 7.9µM*, RECQ1 inh -10%, L3MBTL1 inh -2% and APEX1 inh 1%.
Screening Nc1nonc1C(=O)N/N=C/c1cc(Br)ccc1O returned BLM inh -6%, RECQ1 inh 14%, L3MBTL1 inh 1.4µM* and APEX1 inh -1%.
For c1ccc(-c2csc3ncnc(N4CCN(Cc5ccc6c(c5)OCO6)CC4)c23)cc1 the results were BLM inh -2% and APEX1 inh 13%.
Screening Oc1ccc(CNc2ccc(F)cc2)c2cccnc12 returned BLM inh -7%, RECQ1 inh inconclusive, L3MBTL1 inh 32µM* and APEX1 inh 18%.
For CC(N)COC(=O)C(CCCCN)NC(=O)Cc1c(-c2ccc3ccccc3c2)[nH]c2c1ccc1ccccc12 (configuration not stated) the results were BLM inh -12%, RECQ1 inh -25% and APEX1 inh 9%.
Screening COc1ccc(OC)c(-c2csc(NC(=O)COC(=O)c3ccc(NC(=O)CC#N)cc3)n2)c1 returned L3MBTL1 inh inconclusive and APEX1 inh 15µM*.
Screening CCOc1cc(CNc2ccc(N3CCOCC3)cc2)cc(Br)c1OCC returned BLM inh -10%, RECQ1 inh inconclusive, L3MBTL1 inh 32µM* and APEX1 inh 3%.
For O=C(O)c1cccc(-c2noc(-c3ccccc3F)n2)c1 the results were BLM inh 2%.
`Cc1ccc(S(=O)(=O)Nc2ccc(N3CCOCC3)nc2)cc1` gave BLM inh -19%, RECQ1 inh inactive, L3MBTL1 inh -6% and APEX1 inh 0%.
For Cc1ccc(CNC(=O)C2CCN(S(=O)(=O)c3cccs3)CC2)cc1 the results were BLM inh 1% and APEX1 inh -12%.
Screening Brc1ccc2c(c1)OCCOCCOc1cc(Br)ccc1OCCOCCOCCO2 returned BLM inh 16µM*, RECQ1 inh -10%, L3MBTL1 inh 4% and APEX1 inh 0%.
For COc1ccc(Nc2cc(O)c3ncccc3c2)cc1 the results were L3MBTL1 inh 32µM* and APEX1 inh 8%.
`CC(C)c1ccc(S(=O)(=O)Nc2cc3c(cc2NCc2ccccc2)n(C)c(=O)n3C)cc1` gave BLM inh -13%.

Source: PubChem BioAssay (National Center for Advancing Translational Sciences (NCATS))
